Compounds with a hit are over-represented: about 3.4% of the library has one in this group of screens.
HGIII-sPLA2 inh: Inhibits HGIII-sPLA2 liposome hydrolysis, primary screen; inhibition, % at 12.2 µM; 370,000 tested, 0.56% active; Q9NZ20; QFRET BODIPY PC-A2 liposome hydrolysis, fluorescence; AID 743126;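 active = inhibition above mean plus 3 SD of compounds lying within the high and low control bounds, cut at about 19% in these data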;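 note: 0% = median of test compound wells and 100% = no enzyme DMSO wells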
ADAM17 inh: inhibits human ADAM17; inhibition, % at 6.95 µM; recombinant ADAM17, EDANS/DABCYL FRET peptide cleavage; 370,000 tested, 0.83% active; P78536;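 active = inhibition above the mean of compounds lying between control limits plus 3 SD, set per campaign, cut at about 8.5% in these data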;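 note: 0% = DMSO-only wells as the low control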
ADAM10 inh: inhibits human ADAM10; O14672; recombinant ADAM10, EDANS/DABCYL FRET peptide cleavage, 3 h; inhibition, % at 7 µM; 370,000 tested, 0.62% active; AID 720582;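 active = inhibition above a per-campaign cutoff equal to the mean of compounds falling between control-based bounds plus 3 SD, cut at about 20% in these data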;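 note: 0% = DMSO wells while the 100% control is not disclosed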
KLK7 zymogen act: proKLK7 (human) activation, primary screen. P49862. purified proKLK7, EDANS-DABCYL substrate fluorescence; 100% is mature enzyme control, 0% vehicle. activation, % at 7 µM. 370,000 tested, 0.9% active. AID 652039;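 active = activation above the mean of all tested compounds plus 3 SD, computed per campaign excluding outliers beyond control limits, cut at about 13% in these data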
PLC-beta3 inh: PLC-beta3 (human) inhibition, primary screen. Purified PLC-beta3, fluorogenic substrate, fluorescence. inhibition, % at 12.2 µM. 370,000 tested, 0.18% active. AID 720704; in the data active = inhibition above about 11%;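 note: 0% = median of compound wells on plate and 100% = full blocker control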
PLC-gamma1 inh: PLC-gamma1 (human) inhibition, primary screen | P19174 | purified PLC-gamma1, fluorogenic substrate, fluorescence | inhibition, % at 12.2 µM | 370,000 tested, 0.84% active; in the data active = inhibition above about 9.5%
hGIII sPLA2 conf: human GIII-sPLA2 inhibition, confirmation. shares compounds with HGIII-sPLA2 inh. 2,000 tested, 34% active. inhibition, % at 12.2 µM. recombinant hGIII-sPLA2, BODIPY PC-A2 QFRET fluorescence;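 active = mean inhibition across triplicates above the hit cutoff set in the earlier primary screen, cut at about 19% in these data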;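 note: 0% = enzyme with DMSO and 100% = DMSO wells lacking enzyme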
BODIPY interf: 535nm fluorescence interference, HGIII-sPLA2 counter-screen. shares compounds with HGIII-sPLA2 inh. BODIPY FL product fluorescence interference, QFRET. inhibition, % at 12.2 µM. 2,000 tested, 8.5% active. AID 743282;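 active = average inhibition above the solvent-only control mean plus 3 SD, cut at about 6% in these data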;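 note: 0% = DMSO with substrate plus product and 100% = DMSO with substrate alone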
Starred values were filed as active, the others as inactive.

For C/C(=N\NC(=O)Cc1cccs1)c1ccco1 the results were HGIII-sPLA2 inh -2, ADAM17 inh 1, ADAM10 inh -1, KLK7 zymogen act 0, PLC-beta3 inh 0 and PLC-gamma1 inh 1.
Screening CCOc1nc(-c2ccccc2)c2cc(C)ccc2n1 returned HGIII-sPLA2 inh 2, ADAM17 inh -116, ADAM10 inh -405, KLK7 zymogen act -4, PLC-beta3 inh -259 and PLC-gamma1 inh -179.
`CN(C)c1ccc(NC(=O)Nc2ccc3c(c2)nnn3C)cc1` gave HGIII-sPLA2 inh 19*, ADAM17 inh -10, ADAM10 inh -11, KLK7 zymogen act 0, PLC-beta3 inh -24, PLC-gamma1 inh -18, hGIII sPLA2 conf 7 and BODIPY interf -4.
For CCCP(=O)(CCC)CCP(=O)(c1ccccc1)c1ccccc1 the results were HGIII-sPLA2 inh 20*, ADAM17 inh -2, ADAM10 inh -5, KLK7 zymogen act 0, PLC-beta3 inh 0, PLC-gamma1 inh -1, hGIII sPLA2 conf 4 and BODIPY interf -11.
Screening Cc1ccnc(NC(=S)N2CC3CN(c4cccc(C(F)(F)F)c4)CC3C2)c1 (configuration not stated) returned HGIII-sPLA2 inh 7, ADAM17 inh 3, ADAM10 inh 11, PLC-beta3 inh 1 and PLC-gamma1 inh 1.
Screening O=C(c1ccccc1I)N1CCC(Oc2cccnc2)CC1 returned HGIII-sPLA2 inh 0, ADAM17 inh 0, ADAM10 inh -6, KLK7 zymogen act 0, PLC-beta3 inh 1 and PLC-gamma1 inh 0.
For NNC(=O)c1nc[nH]c1C(=O)Nc1ccccc1 the results were HGIII-sPLA2 inh 27*, ADAM17 inh 8, ADAM10 inh 11, KLK7 zymogen act -4, PLC-beta3 inh -8, PLC-gamma1 inh -2, hGIII sPLA2 conf 7 and BODIPY interf -3.
CCOC(=O)c1cc(C#N)c(SCc2cccc3ccccc23)nc1C was read as HGIII-sPLA2 inh 0, ADAM17 inh -4, ADAM10 inh 8, KLK7 zymogen act 1, PLC-beta3 inh 2 and PLC-gamma1 inh 1.
For Cc1cccc(NC(=O)[C@@H]2CC(=O)O[C@@H]2c2ccccc2)c1C the results were HGIII-sPLA2 inh 2, ADAM17 inh -3, ADAM10 inh -12, KLK7 zymogen act -1, PLC-beta3 inh 0 and PLC-gamma1 inh -3.
`COc1ccccc1C(=O)NNC(=S)NC(=O)c1cccs1` gave HGIII-sPLA2 inh 17, ADAM17 inh 0, ADAM10 inh 0, KLK7 zymogen act 0, PLC-beta3 inh -9 and PLC-gamma1 inh 4.
CC(c1ccccc1)n1cc(C(=O)N2CCCC2)nn1 (configuration not stated) was read as HGIII-sPLA2 inh -2, ADAM17 inh 0, ADAM10 inh -1, KLK7 zymogen act 0, PLC-beta3 inh 4 and PLC-gamma1 inh 1.
Screening CCNC(=S)NNC(=O)CSc1nc2ccccc2c(=O)n1-c1ccc(Cl)cc1 returned HGIII-sPLA2 inh 32*, ADAM17 inh 4, ADAM10 inh 10, KLK7 zymogen act 0, PLC-beta3 inh 4, PLC-gamma1 inh 3, hGIII sPLA2 conf 25* and BODIPY interf 4.
`O=C(CNS(=O)(=O)c1ccccc1)OCC(=O)c1ccc([N+](=O)[O-])cc1` gave HGIII-sPLA2 inh 25*, ADAM17 inh -8, ADAM10 inh -1, KLK7 zymogen act -1, PLC-beta3 inh -1, PLC-gamma1 inh 2, hGIII sPLA2 conf 6 and BODIPY interf -2.

Screens (PubChem)
